{"source": "the supplement of paper PMC10338343", "note": "± gives the standard deviation."}
{"system": "EfPiwi piRISC loaded with L1MC piRNA (26 nt)", "assay": "pre-steady-state target cleavage rate (min^-1); auxiliary factor: 500 nM Ephydatia muelleri Gtsf1; guide: L1MC piRNA 5'p-UAACUAAAUACUAUGCAAGCUGUAGG; MIWI and MILI are mouse PIWI proteins and EfPiwi is from a freshwater sponge; tags in brackets are library labels; higher = faster piRNA-guided slicing of the target", "description": "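Cleave-'n-Seq: a library of target RNAs (target site in constant flanks) at […] was incubated with 1 nM active freshwater sponge Ephydatia fluviatilis Piwi piRISC (synthetic 5'-monophosphorylated piRNA guide) with or without 500 nM EmGtsf1 at 33 °C for 1 min to 16 h. Uncleaved targets were sequenced and the pooled three trials fitted to a burst-and-steady-state model to give the pre-steady-state cleavage rate (min^-1). Sequence is the target site only. Fits with R² ≤ 0 are excluded.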"}
{"sequence": "UCCUGGAUCAGCUUGCAUCGUAUUUAGUUA", "pre-steady-state target cleavage rate": "0.00918 ± 0.0028"}
{"sequence": "UCCUGGAACAGCUUGCACAGUAUUUAGUUA", "pre-steady-state target cleavage rate": "0.0589 ± 0.015"}
{"sequence": "UCCUGCAACAGCUUCCAUAGUAUUUAGUUA", "pre-steady-state target cleavage rate": "0.00273 ± 0.0014"}
{"sequence": "UCCUGCUACAUCUUGCAUAGUAUUUAGUUA", "pre-steady-state target cleavage rate": "0.0423 ± 0.014"}
{"sequence": "UCCUCCUUCAGCUUGCAUAGUUUUUAGUUA", "pre-steady-state target cleavage rate": "0.00713 ± 0.0023"}
{"sequence": "UCCUGGAACAGCUUGGUUAGUAUUUAGUUA", "pre-steady-state target cleavage rate": "0.0135 ± 0.005"}
{"sequence": "UCCUGGAAGAGCUUGCAUAGUUUUUAGUUA", "pre-steady-state target cleavage rate": "0.00316 ± 0.003"}
{"sequence": "UCCUGGUACAGCUUGCUUAGUAUUUAGUUA", "pre-steady-state target cleavage rate": "0.0165 ± 0.0049"}
{"sequence": "UCCUCCUACAGCUUGCAUAGUUAUUUAGUUA", "pre-steady-state target cleavage rate": "0.00556 ± 0.0031"}
{"sequence": "UCCUGGUACAGCUUGCUUAGUAUUUAGUAA", "pre-steady-state target cleavage rate": "0.00376 ± 0.0023"}
{"sequence": "UCCUGGAUGUCGAACGAUACUAUUUUGUUA", "pre-steady-state target cleavage rate": "< 0.0001"}
{"sequence": "UCCUGGAUGUGCUUGCAUAGUAUUUACGUUA", "pre-steady-state target cleavage rate": "0.00702 ± 0.0042"}
{"sequence": "UCCUCCUACAGCUUGCACAGUAUUUAGUUA", "pre-steady-state target cleavage rate": "0.0475 ± 0.013"}
{"sequence": "UCCUGCUACAGCUUGCAUAGUAUUUAUGUUA", "pre-steady-state target cleavage rate": "0.00419 ± 0.0019"}
{"sequence": "UCCUUCUACAGCUUGCAUAGUAUUUAGUUA", "pre-steady-state target cleavage rate": "0.119 ± 0.035"}
{"sequence": "UCCUGGUACAGCUUGCCUAGUAUUUAGUUA", "pre-steady-state target cleavage rate": "0.00475 ± 0.0026"}
{"sequence": "UCCUGCUACAGCUUGCAUAGUAUAUAGAUA", "pre-steady-state target cleavage rate": "0.00352 ± 0.0017"}
{"sequence": "UCCUGGAUGAGCUUGCAUUGUAUUUAGUUA", "pre-steady-state target cleavage rate": "0.00376 ± 0.0029"}
{"sequence": "UCCUGGAACAGCUUGCCUAGUAUUUAGUUA", "pre-steady-state target cleavage rate": "0.0399 ± 0.013"}
{"sequence": "UCCUGGAUCACGUUGCAUAGUAUUUAGAAA", "pre-steady-state target cleavage rate": "0.00652 ± 0.0044"}
{"sequence": "UCCUGGAUGUGCUUGCAUAGUAAUUAGAUA", "pre-steady-state target cleavage rate": "0.00395 ± 0.0024"}
{"sequence": "UCCUGGAUCAGCUUGCAUAGUAUUUACGUUA", "pre-steady-state target cleavage rate": "0.0133 ± 0.0044"}
{"sequence": "UCCUGGUACUGCUUGCUUAGUAUUUAGUUA", "pre-steady-state target cleavage rate": "0.00909 ± 0.0033"}
{"sequence": "UCCUGCUAUAGCUUGCAUAGUAUUUAGUUA", "pre-steady-state target cleavage rate": "0.014 ± 0.0046"}
{"sequence": "UCCUGGAUGUGCUUAGCAUAGUAUUUAGUUA", "pre-steady-state target cleavage rate": "0.00497 ± 0.0028"}
{"sequence": "UCCUGCUACAGCUUGCAUAGUUAUUAGUAA", "pre-steady-state target cleavage rate": "0.00306 ± 0.0017"}
{"sequence": "UCCUGGAUGAGCUUGCAUAGUAUUUAGAUUA", "pre-steady-state target cleavage rate": "0.00336 ± 0.002"}
{"sequence": "UCCUCGUACAGCUUGCAUAGAAUUUAGUUA", "pre-steady-state target cleavage rate": "0.00771 ± 0.0018"}
{"sequence": "UCCUGCUACCAGCUUGCAUAGUAUUUAGUUA", "pre-steady-state target cleavage rate": "0.0199 ± 0.0059"}
{"sequence": "UCCUGGAUGACCAUGCAUAGUAUUUAGUUA", "pre-steady-state target cleavage rate": "0.00488 ± 0.0028"}
{"sequence": "UCCUCCUACAGCUUCCAAAGUAUUUAGUUA", "pre-steady-state target cleavage rate": "0.00527 ± 0.0019"}
{"sequence": "UCCUGGAACAGCUUGCAUAGUAUUUAGAAA", "pre-steady-state target cleavage rate": "0.00395 ± 0.0012"}
{"sequence": "UCCUGGUACAGGUUGCUUAGUAUUUAGUUA", "pre-steady-state target cleavage rate": "0.00576 ± 0.003"}
{"sequence": "UCCUGGAUGUCGAACGUAUCUAGUUUAGUUA", "pre-steady-state target cleavage rate": "< 0.0001"}
{"sequence": "UCCUCCUACAGCUUGCAUAGUAUUAGUUA", "pre-steady-state target cleavage rate": "0.00402 ± 0.0027"}
{"sequence": "UCCUGGUAGAGCUUGCAUAGUAUUUAGUAA", "pre-steady-state target cleavage rate": "0.00742 ± 0.0038"}
{"sequence": "UCCUCCAACAGCUUGCAUAGUAUUUAGUAA", "pre-steady-state target cleavage rate": "0.00668 ± 0.0028"}
{"sequence": "UCCUCCUACAGCUUGCAUAGUAUUUACGUUA", "pre-steady-state target cleavage rate": "0.00783 ± 0.0029"}
{"sequence": "UCCUGGAACAGCAUGCAAAGUAUUUAGUUA", "pre-steady-state target cleavage rate": "0.0163 ± 0.0061"}
{"sequence": "UCCUGCUACAGACUUGCAUAGUAUUUAGUUA", "pre-steady-state target cleavage rate": "0.00603 ± 0.0024"}
